The supplement of paper PMC10849652
About 7,900 targets were measured; listed, in parts, are those with a hit and a random draw of the rest. About 0.6% of all pairs of compound and target were hits. Unmarked numbers belong to inactive results.

Tests used:
Test in all cases: log2 fold change, soluble protein after heating vs DMSO (PISA); higher = thermal stabilisation; K562 cells, 10 uM, 30 min; active = over 0.2 and 3.5 SD of the protein, either way, in both replicates (recomputed)
[1] = compound: COC1=CC=C(C=C1)CN2C=CC3=C2C=C(C=C3)C(=O)NO
How it was run: (§1)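 Quantification of soluble protein used TMTpro 16plex LC-MS/MS, with channel sums equalised. Samples were the supernatant after 21,000xg for 90 min of pooled aliquots from K562 cells (2×10^6 cells/mL) treated with 10 μM compound for 30 min, heated for 3 min over 48°C-58°C, and extracted in PBS with 0.5% NP-40 at 4°C. Values, from duplicates, describe thermal stability against control samples on a log2 fold-change scale.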

filanesib = compound: CON(C)C(=O)N1N=C(c2cc(F)ccc2F)S[C@@]1(CCCN)c1ccccc1 [filanesib]
How it was run: as §1

zotarolimus = compound: CO[C@H]1C[C@@H]2CC[C@@H](C)[C@@](O)(O2)C(=O)C(=O)N2CCCC[C@H]2C(=O)O[C@H]([C@H](C)C[C@@H]2CC[C@H](n3cnnn3)[C@H](OC)C2)CC(=O)[C@H](C)/C=C(\C)[C@@H](O)[C@@H](OC)C(=O)[C@H](C)C[C@H](C)/C=C/C=C/C=C/1C [zotarolimus]
How it was run: as §1

idasanutlin = compound: COc1cc(C(=O)O)ccc1NC(=O)[C@@H]1N[C@@H](CC(C)(C)C)[C@](C#N)(c2ccc(Cl)cc2F)[C@H]1c1cccc(Cl)c1F [idasanutlin]
How it was run: as §1

alisertib = compound: COc1cc(Nc2ncc3c(n2)-c2ccc(Cl)cc2C(c2c(F)cccc2OC)=NC3)ccc1C(=O)O [alisertib]
How it was run: as §1

[2] = compound: COc1cc2nc(-c3cc(F)ccc3O)nc(N[C@@H]3CNC[C@H]3C(C)(C)O)c2cc1OC
How it was run: as §1

gefitinib = compound: COc1cc2ncnc(Nc3ccc(F)c(Cl)c3)c2cc1OCCCN1CCOCC1 [gefitinib]
How it was run: as §1

[3] = compound: COc1cccc2cc(-c3nc([C@H]4CC[C@H](C(=O)O)CC4)n4ncnc(N)c34)[nH]c12
How it was run: as §1

lapatinib = compound: CS(=O)(=O)CCNCc1ccc(-c2ccc3ncnc(Nc4ccc(OCc5cccc(F)c5)c(Cl)c4)c3c2)o1 [lapatinib]
How it was run: as §1

pictilisib = compound: CS(=O)(=O)N1CCN(Cc2cc3nc(-c4cccc5[nH]ncc45)nc(N4CCOCC4)c3s2)CC1 [pictilisib]
How it was run: as §1

[4] = compound: CS(=O)(=O)c1ccc(-c2cnc(N)c(C(=O)Nc3ccccc3)n2)cc1
How it was run: as §1

crizotinib = compound: C[C@@H](Oc1cc(-c2cnn(C3CCNCC3)c2)cnc1N)c1c(Cl)ccc(F)c1Cl [crizotinib]
How it was run: as §1

[5] = compound: C[C@@H]1COCCN1C2=NC(=NC(=C2)C3(CC3)S(=O)(=O)C)C4=C5C=CNC5=CC=C4
How it was run: as §1

[6] = compound: C[C@H](C1=CC=C(C=C1)C(=O)NC2=C3C=CNC3=NC=C2)N
How it was run: as §1

duvelisib = compound: C[C@H](Nc1ncnc2nc[nH]c12)c1cc2cccc(Cl)c2c(=O)n1-c1ccccc1 [duvelisib]
How it was run: as §1

gandotinib = compound: Cc1cc(Nc2cc(CN3CCOCC3)c3nc(C)c(Cc4ccc(Cl)cc4F)n3n2)n[nH]1 [gandotinib]
How it was run: as §1

tozasertib = compound: Cc1cc(Nc2cc(N3CCN(C)CC3)nc(Sc3ccc(NC(=O)C4CC4)cc3)n2)n[nH]1 [tozasertib]
How it was run: as §1

[7] = compound: Cc1cc(SCc2sc(-c3ccc(C(F)(F)F)cc3)nc2C)ccc1OCC(=O)O
How it was run: as §1

doramapimod = compound: Cc1ccc(-n2nc(C(C)(C)C)cc2NC(=O)Nc2ccc(OCCN3CCOCC3)c3ccccc23)cc1 [doramapimod]
How it was run: as §1

ispinesib = compound: Cc1ccc(C(=O)N(CCCN)[C@@H](c2nc3cc(Cl)ccc3c(=O)n2Cc2ccccc2)C(C)C)cc1 [ispinesib]
How it was run: as §1

Chain of UniProt Q13362 (Q13362 whole entry, looked up): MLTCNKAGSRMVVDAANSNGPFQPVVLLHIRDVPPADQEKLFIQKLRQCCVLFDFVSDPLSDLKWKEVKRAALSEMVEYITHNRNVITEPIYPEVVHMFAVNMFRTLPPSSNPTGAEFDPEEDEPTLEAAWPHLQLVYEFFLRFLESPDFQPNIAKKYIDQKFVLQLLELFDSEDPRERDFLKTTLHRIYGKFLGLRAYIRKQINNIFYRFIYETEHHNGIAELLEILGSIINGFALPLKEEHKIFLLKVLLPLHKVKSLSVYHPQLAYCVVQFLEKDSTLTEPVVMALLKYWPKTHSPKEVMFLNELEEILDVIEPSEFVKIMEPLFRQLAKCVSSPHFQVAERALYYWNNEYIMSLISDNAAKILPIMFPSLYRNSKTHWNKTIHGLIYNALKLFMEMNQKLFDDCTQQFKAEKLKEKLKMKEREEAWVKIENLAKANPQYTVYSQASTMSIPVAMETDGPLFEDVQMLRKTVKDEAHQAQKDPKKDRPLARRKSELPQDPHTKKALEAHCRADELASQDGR
Chain of UniProt Q8TBX8 (Q8TBX8 whole entry, looked up): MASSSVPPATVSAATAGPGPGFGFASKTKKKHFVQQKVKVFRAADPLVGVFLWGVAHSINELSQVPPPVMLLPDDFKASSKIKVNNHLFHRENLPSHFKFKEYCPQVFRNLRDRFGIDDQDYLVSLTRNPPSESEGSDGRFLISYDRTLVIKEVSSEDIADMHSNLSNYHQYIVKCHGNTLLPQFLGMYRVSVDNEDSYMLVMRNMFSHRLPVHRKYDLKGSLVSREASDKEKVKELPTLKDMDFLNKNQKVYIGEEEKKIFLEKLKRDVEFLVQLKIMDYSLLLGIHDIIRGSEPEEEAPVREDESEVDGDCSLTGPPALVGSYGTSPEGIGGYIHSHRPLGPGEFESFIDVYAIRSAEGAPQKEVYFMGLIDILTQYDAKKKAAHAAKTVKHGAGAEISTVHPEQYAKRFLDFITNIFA
Chain of UniProt P42338 (P42338 whole entry, looked up): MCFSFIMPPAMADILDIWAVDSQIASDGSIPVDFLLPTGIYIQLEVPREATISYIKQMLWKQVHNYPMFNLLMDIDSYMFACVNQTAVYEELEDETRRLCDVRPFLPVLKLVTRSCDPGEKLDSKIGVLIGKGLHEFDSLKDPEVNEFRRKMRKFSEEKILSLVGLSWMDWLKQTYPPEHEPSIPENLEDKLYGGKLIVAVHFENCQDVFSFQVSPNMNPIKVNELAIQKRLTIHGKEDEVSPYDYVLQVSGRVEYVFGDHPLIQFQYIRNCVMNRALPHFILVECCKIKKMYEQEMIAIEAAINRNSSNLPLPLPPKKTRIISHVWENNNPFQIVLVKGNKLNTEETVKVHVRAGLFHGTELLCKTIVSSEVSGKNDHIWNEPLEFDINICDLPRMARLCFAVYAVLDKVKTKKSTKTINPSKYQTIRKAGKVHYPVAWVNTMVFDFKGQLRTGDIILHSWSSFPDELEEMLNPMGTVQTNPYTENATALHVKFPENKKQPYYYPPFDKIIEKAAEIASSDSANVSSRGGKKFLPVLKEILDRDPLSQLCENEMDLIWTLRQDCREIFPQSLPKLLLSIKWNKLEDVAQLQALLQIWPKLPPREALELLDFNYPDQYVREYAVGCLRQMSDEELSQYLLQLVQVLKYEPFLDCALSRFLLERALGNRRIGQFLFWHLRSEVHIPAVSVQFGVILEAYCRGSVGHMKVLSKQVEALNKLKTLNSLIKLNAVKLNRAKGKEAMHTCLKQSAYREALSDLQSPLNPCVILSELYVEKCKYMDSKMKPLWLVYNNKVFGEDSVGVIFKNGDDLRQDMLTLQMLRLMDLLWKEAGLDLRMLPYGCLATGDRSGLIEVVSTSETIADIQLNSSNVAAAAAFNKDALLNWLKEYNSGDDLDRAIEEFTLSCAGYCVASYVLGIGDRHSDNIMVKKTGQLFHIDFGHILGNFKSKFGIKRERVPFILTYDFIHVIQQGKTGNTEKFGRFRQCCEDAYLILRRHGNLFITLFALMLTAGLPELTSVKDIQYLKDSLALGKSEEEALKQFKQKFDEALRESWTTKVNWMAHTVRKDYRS
Chain of UniProt Q96PU8 (Q96PU8 whole entry, looked up): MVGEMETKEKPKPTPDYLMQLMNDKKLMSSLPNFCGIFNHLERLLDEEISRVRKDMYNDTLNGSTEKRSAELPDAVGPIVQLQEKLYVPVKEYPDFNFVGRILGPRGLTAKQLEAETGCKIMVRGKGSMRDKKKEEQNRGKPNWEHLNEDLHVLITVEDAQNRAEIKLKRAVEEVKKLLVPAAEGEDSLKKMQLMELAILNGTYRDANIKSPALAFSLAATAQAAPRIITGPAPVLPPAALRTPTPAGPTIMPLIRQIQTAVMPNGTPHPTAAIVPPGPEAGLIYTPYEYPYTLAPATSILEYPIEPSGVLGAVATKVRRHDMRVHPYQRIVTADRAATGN
Chain of UniProt Q8NCC3 (Q8NCC3 whole entry, looked up): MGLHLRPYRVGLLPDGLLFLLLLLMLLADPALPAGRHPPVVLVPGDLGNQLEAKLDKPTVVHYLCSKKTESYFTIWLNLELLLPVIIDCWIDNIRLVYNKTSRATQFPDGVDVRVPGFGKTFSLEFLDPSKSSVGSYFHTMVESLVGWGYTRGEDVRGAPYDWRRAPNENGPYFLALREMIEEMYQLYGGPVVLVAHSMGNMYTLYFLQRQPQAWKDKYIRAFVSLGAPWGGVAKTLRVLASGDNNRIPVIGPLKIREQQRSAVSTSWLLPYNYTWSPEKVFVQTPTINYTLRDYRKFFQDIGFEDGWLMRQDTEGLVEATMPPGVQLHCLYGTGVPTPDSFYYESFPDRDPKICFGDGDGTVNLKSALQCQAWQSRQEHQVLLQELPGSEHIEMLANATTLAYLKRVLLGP
Chain of UniProt P54619 (P54619 whole entry, looked up): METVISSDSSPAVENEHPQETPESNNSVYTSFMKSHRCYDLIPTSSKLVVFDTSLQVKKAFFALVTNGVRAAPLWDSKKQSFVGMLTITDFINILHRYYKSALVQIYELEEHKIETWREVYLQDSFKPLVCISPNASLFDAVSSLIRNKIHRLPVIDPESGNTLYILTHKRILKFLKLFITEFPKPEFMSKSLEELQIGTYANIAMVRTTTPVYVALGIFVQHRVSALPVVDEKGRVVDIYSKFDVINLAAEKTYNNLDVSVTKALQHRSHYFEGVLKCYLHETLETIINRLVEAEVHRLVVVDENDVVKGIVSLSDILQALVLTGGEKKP
Chain of UniProt O00408 (O00408 whole entry, looked up): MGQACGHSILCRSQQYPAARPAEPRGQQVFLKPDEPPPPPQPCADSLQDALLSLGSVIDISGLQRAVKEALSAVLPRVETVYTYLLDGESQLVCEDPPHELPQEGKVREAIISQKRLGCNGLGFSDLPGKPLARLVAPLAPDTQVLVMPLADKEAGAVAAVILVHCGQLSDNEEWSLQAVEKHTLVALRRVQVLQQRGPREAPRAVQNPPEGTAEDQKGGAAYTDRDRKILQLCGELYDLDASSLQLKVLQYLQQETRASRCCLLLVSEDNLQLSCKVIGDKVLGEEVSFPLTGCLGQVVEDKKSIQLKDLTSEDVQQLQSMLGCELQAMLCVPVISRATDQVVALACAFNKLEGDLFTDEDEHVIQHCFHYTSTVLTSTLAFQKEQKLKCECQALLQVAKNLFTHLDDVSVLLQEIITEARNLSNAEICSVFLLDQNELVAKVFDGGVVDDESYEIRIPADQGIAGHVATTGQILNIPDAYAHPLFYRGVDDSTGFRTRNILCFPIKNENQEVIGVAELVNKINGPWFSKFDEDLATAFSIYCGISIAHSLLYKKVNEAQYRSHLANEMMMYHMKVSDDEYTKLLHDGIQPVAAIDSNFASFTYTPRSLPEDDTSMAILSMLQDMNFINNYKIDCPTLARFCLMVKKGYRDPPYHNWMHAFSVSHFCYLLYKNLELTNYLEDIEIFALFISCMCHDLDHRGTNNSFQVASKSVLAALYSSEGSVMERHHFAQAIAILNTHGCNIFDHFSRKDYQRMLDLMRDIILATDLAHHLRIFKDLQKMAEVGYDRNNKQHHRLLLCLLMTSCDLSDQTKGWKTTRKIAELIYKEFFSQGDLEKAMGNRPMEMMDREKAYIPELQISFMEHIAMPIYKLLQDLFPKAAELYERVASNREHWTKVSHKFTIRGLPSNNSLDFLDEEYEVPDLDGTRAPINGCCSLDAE
Chain of UniProt O15305 (O15305 whole entry, looked up): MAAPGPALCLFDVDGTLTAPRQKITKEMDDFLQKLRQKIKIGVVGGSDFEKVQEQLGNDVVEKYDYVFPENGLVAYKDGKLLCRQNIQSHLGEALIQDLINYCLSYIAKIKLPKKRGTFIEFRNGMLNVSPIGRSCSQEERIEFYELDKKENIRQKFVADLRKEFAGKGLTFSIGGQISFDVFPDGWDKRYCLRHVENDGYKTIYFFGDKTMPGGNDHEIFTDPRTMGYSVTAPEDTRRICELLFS

Row | Target | log2 fold change [1] | log2 fold change (filanesib) | log2 fold change (zotarolimus) | log2 fold change (idasanutlin) | log2 fold change (alisertib) | log2 fold change [2] | log2 fold change (gefitinib) | log2 fold change [3] | log2 fold change (lapatinib) | log2 fold change (pictilisib) | log2 fold change [4] | log2 fold change (crizotinib) | log2 fold change [5] | log2 fold change [6] | log2 fold change (duvelisib) | log2 fold change (gandotinib) | log2 fold change (tozasertib) | log2 fold change [7] | log2 fold change (doramapimod) | log2 fold change (ispinesib)
1 | PPP2R5C isoform 4 (UniProt Q13362) | 0.125 | -0.018 | -0.019 | 0.017 | 0.031 | 0.155 | -0.004 | 0.002 | 0.053 | 0.021 | 0.031 | -0.021 | -0.177 | 0.029 | 0.066 | -0.011 | -0.055 | -0.01 | -0.06 | -0.036
2 | QKI (UniProt Q96PU8) | -0.004 | -0.004 | -0.026 | -0.032 | -0.077 | -0.079 | 0.019 | 0.011 | -0.007 | -0.032 | -0.057 | 0.075 | 0.046 | -0.079 | 0.032 | -0.093 | 0.027 | 0.034 | 0 | -0.034
3 | PRKAG1 isoform 3 (UniProt P54619) | -0.02 | -0.036 | 0 | -0.004 | 0.022 | 0.008 | 0.002 | 0.049 | -0.055 | -0.037 | -0.01 | -0.114 | 0.006 | -0.023 | 0.035 | -0.249 | -0.032 | 0.004 | -0.003 | -0.018
4 | PDE2A (UniProt O00408) | 0.172 | -0.118 | 0.001 | -0.089 | -0.053 | 0.134 | -0.004 | 0.027 | -0.014 | 0.148 | -0.064 | 0.004 | 0.223 | -0.108 | 0.034 | 0.117 | -0.105 | 0.045 | -0.026 | -0.067
5 | PLA2G15 (UniProt Q8NCC3) | -0.041 | -0.076 | -0.007 | 0.01 | 0.095 | 0.03 | 0.001 | 0.056 | -0.001 | -0.01 | 0 | -0.163 | -0.008 | 0.015 | -0.038 | -0.036 | -0.075 | -0.016 | 0.015 | -0.055
6 | PMM2 (UniProt O15305) | -0.054 | -0.014 | -0.01 | 0.011 | 0.009 | 0.071 | 0.016 | 0.034 | -0.088 | -0.113 | 0.006 | 0.08 | 0.013 | 0.012 | 0.056 | -0.045 | -0.017 | -0.031 | -0.015 | 0.009
7 | PIP4K2C (UniProt Q8TBX8) | 0.058 | -0.025 | -0.021 | -0.186 | -0.021 | 0.866 (active) | 0.115 | 0.684 | -0.043 | 0.134 | 1.06 (active) | -0.058 | 0.042 | 0.063 | 0.047 | 0.033 | 0.018 | 0.057 | -0.044 | 0.009
8 | PIK3CB (UniProt P42338) | 0.063 | 0.007 | 0.042 | -0.041 | 0.003 | 0.02 | 0.048 | 0.01 | 0.001 | 0.258 (active) | 0.043 | -0.077 | 0.064 | 0.034 | 0.318 (active) | -0.041 | -0.075 | 0.06 | 0 | -0.057
